Test results published in PubChem BioAssay AID1851 (National Center for Advancing Translational Sciences (NCATS), 2009).
Out of some 16,000 compounds screened, about 5,100 (32%) were called active. Inconclusive results (about 25%) are left out. Calls follow the shape of the dose curve; as a rule, active = well fitted curve in the direction sought with a large enough effect; inconclusive = small, poorly fitted or top-dose-only effect, or effect the other way; inactive = no such curve, though single readings can be large or run the other way. This is one part of the list.

Target: Cytochrome P450 3A4 (Homo sapiens) (UniProt P08684)
Assay: Cytochrome panel assay with activity outcomes
Details: recombinant CYP, pro-luciferin dealkylation, luminescence, p450-cyp3a4; series mostly up to 57.1 µM; activity, negative = inhibition: at the top concentration
% is scaled to controls: 0 for no effect and ±100 for the full control effect.

Sequence of Cytochrome P450 3A4 (Homo sapiens) (P08684 whole entry, looked up): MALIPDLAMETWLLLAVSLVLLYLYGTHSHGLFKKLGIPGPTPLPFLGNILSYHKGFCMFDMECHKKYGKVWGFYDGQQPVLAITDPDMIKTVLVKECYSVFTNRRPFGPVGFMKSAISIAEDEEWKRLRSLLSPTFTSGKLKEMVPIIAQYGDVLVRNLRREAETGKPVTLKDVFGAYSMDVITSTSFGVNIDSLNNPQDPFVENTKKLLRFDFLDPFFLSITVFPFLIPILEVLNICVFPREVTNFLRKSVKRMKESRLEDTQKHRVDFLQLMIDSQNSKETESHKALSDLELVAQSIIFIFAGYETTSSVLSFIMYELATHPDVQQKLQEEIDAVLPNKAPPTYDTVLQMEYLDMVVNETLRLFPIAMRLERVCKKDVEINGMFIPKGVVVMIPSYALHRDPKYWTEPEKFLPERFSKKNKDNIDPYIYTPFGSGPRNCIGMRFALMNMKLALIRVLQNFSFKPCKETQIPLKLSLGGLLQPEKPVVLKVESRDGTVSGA

SMILES | activity, negative = inhibition | AC50
O=C(Cn1nnc(-c2ccccc2)n1)OCc1ccccc1 | -7.55% (inactive) | 
CC(C)[C@H](NC(=O)OC(C)(C)C)[C@@H](O)CC(=O)OC(C)(C)C | -23.3% [at 11.4 µM] (inactive) | 
COc1ccccc1/C=C/C(=O)c1c2c(c(C)[nH]c1=O)CCCC2 |  | 3.98 µM (active)
CC(C)n1nnnc1SCC(=O)NCc1ccc2c(c1)OCO2 |  | 0.891 µM (active)
COCC(=O)N1CCC2(CCCN(c3ncccn3)C2)CC1 | -6.09% (inactive) | 
Nc1c2c(nc3ccccc13)CCCC2 | -22.4% (inactive) | 
CC(C)NC(=O)N1CCCC2(CCN(C(=O)c3ccncc3)CC2)C1 |  | 15.8 µM (active)
COCCn1c(=O)c(-c2cc(F)cc(F)c2)nc2cnc(N3CCN(C)CC3)nc21 | -6.67% (inactive) | 
O=C(O)c1nn(-c2ccccc2)ccc1=O | -15.6% [at 11.4 µM] (inactive) | 
O=C1NC(=S)N/C1=C/c1cccc([N+](=O)[O-])c1O | -21.1% (inactive) | 
O=C1[C@H]2[C@H]3[C@H](O)[C@H](O)C/C(=N/OCc4ccccc4)[C@H]3CC[C@@H]2C(=O)N1C[C@@H]1CCCO1 | -11.3% [at 11.4 µM] (inactive) | 
O=C(NCCOC(=O)c1ccc(C(=O)OCCNC(=O)c2cccnc2)s1)c1cccnc1 |  | 2.51 µM (active)
O=C(CCc1nc(-c2ccccc2)no1)NCCc1ccccc1 | -16.7% (inactive) | 
c1ccc(C(c2ccccc2)N2CC[C@@]3(CCCNC3)C2)cc1 |  | 7.94 µM (active)
Cc1nn(Cc2c(F)c(F)c(F)c(F)c2F)c(C)c1NC(=O)c1c(-c2ccccc2)nn(-c2ccccc2)c1C |  | 2.24 µM (active)
N#Cc1cccc(NC(=O)N2CC[C@@]3(CCCN(S(=O)(=O)c4ccccc4)C3)C2)c1 |  | 3.16 µM (active)
CCN(CC)C(=O)CSc1nnc(-c2ccco2)n1N | -0.344% (inactive) | 
Cc1cnc(NC(=O)CCCc2nc3ccccc3s2)s1 |  | 2 µM (active)
CCOc1ccc(NC(=O)c2ccc(OC)cc2)cc1 |  | inactive
CN(CCC(=O)O)S(=O)(=O)c1ccccc1 | -26.6% [at 11.4 µM] (inactive) | 
NC(=O)C1(N2CCCCC2)CCN(C(=O)c2ccc(-n3cnnn3)cc2)CC1 | -3.2% (inactive) | 
CCOC(=O)c1c(C)oc2c1cc(O)c1ccccc12 |  | 14.1 µM (active)
CC(C)c1ccc(-c2nnn(CCC(=O)O)n2)cc1 | -9.35% (inactive) | 
Cn1c(=O)[nH]c(=O)c2c1nc(CN1CCOCC1)n2CCCO | 0.641% (inactive) | 

SMILES | activity, negative = inhibition | AC50
CS(=O)(=O)N1CCC[C@@]2(CCN(C(c3ccccc3)c3ccccc3)C2)C1 |  | 10 µM (active)
O=C(O)c1ccccc1-c1ccc(/C=c2\sc3nc4cc(Br)cnc4n3c2=O)o1 | -12.3% (inactive) | 
CC1CCCC(C)N1C(=O)C1CC(c2ccc(F)cc2)=NO1 (stereo not given) |  | 11.2 µM (active)
CCCCN=c1sc(C(=O)OC)cc(=O)n1CCCC | -0.264% (inactive) | 
Cc1ccnn2cc3c(=O)n(C)c(=O)n(C)c3c12 | -5.05% (inactive) | 
Cc1cc(NC(=O)Nc2ccc(F)cc2)no1 | 17.7% (inactive) | 
CC(=O)Nc1ccc2c(c1)/C(=C/c1ccc([N+](C)(C)C)cc1)c1ccccc1-2 | -11.9% [at 11.4 µM] (inactive) | 
COc1ccc(-c2cc(C(F)(F)F)nc(NCc3cccnc3)n2)cc1 |  | 4.47 µM (active)
Cc1sc(NC(=O)C2CCCCC2)c(C#N)c1-c1ccccc1 |  | 8.91 µM (active)
COc1cccc(Cn2c(=O)c(-c3cccc(C#N)c3)nc3cnc(OC)nc32)c1 |  | 3.16 µM (active)
CNc1nc(-c2ccoc2)nc2ccccc12 |  | 15.8 µM (active)
COc1ccc(-n2c(=O)cnc3cnc(N4CCNCC4)nc32)cc1 | -14.3% (inactive) | 
COc1ccc([N+](=O)[O-])cc1NCc1ccccc1C |  | 12.6 µM (active)
O=C(Nc1cccn(Cc2ccc(F)cc2)c1=O)NC1CCCCC1 |  | 15.8 µM (active)
c1ccc2c(CN3CCN(Cc4c[nH]c5ccccc45)CC3)c[nH]c2c1 | -20.1% [at 11.4 µM] (inactive) | 
Cc1cc(C(C)(C)C)cc(CNC2CCCCC2)c1O | -20.7% [at 11.4 µM] (inactive) | 
Cc1cccc(N(CC(=O)NC2CCCC2)C(=O)c2cc3cc4cccc(C)c4nc3s2)c1C |  | 4.47 µM (active)
CCNC(=O)COC(=O)c1cc(=O)[nH]c2ccccc12 | 15.8% (inactive) | 
O=c1c2ccccc2ncn1CCCSc1ccccc1 | -8.34% (inactive) | 
COc1cc(C(=O)Nc2nc3ccc4nc(C)sc4c3s2)cc(OC)c1OC | -6.95% (inactive) | 
O=C1c2ccccc2C(=O)N1CCCCN(C(=O)c1ccc([N+](=O)[O-])cc1)c1ccc(Cl)cc1 |  | 25.1 µM (active)
CN1CCN(CCC=C2c3ccccc3Sc3ccc(S(=O)(=O)N(C)C)cc32)CC1 |  | 12.6 µM (active)
O=C(CSc1n[nH]c(-c2ccccc2O)n1)N1CCCc2ccccc21 |  | 3.16 µM (active)
COc1ccc(-c2ccc(C(=S)N3CCN(C(C)=O)CC3)o2)cc1 |  | 25.1 µM (active)

SMILES | activity, negative = inhibition | AC50
CN(C)c1ncc2nc(-c3ccc(F)cc3)c(=O)n(CCc3ccccc3)c2n1 | -2.76% (inactive) | 
COc1ccc(CCNC(=O)Cn2cnc3c2c(=O)n(C)c(=O)n3C)cc1OC |  | 15.8 µM (active)
Cc1cc2nc(CCN(C(=S)NCC(C)C)C3CCCC3)[nH]c2cc1C |  | 17.8 µM (active)
Cc1ccc(C2=C(Cl)C(=O)C(c3ccc(C)cc3)=C(Cl)C2=O)cc1 | -1.66% [at 11.4 µM] (inactive) | 
Cc1ccccc1-n1nc2c(c1NC(=O)c1c(-c3ccccc3Cl)noc1C)CSC2 |  | 1.12 µM (active)
O=C(Nc1cccc(Cl)c1)N1CCN2C(=O)c3ccccc3C12c1ccccc1 (stereo not given) | -22.9% [at 2.29 µM] (inactive) | 
Cn1c(-c2ccc(Br)cc2)cnc1NCc1cccnc1 |  | 3.98 µM (active)
O=C(CCC(=O)c1cccs1)OCC(=O)N1CCN(C(=O)c2ccco2)CC1 | -6.6% [at 2.29 µM] (inactive) | 
CS(=O)(=O)c1ccc(Cn2c3c(c4cc(F)cc(F)c42)CCC[C@H]3CC(=O)O)cc1 |  | 39.8 µM (active)
CCCNC(=O)OC[C@@H]1O[C@H](CCO/N=C\C[C@H]2C=C[C@H](OC(C)=O)[C@@H](COC(C)=O)O2)C=C[C@@H]1Oc1ccc(OC)cc1 |  | 3.98 µM (active)
CC(C)Oc1ccc(CSC(=N)N)cc1 | -3.82% (inactive) | 
CC(=O)c1cc(C#N)c(Oc2cccc(C(F)(F)F)c2)nc1C | -25% (inactive) | 
CC(C)Cn1c(-c2ccc(Cl)cc2)cnc1SCC(=O)N1CCOCC1 | -5.92% [at 2.29 µM] (inactive) | 
CCNCc1cc(OCC)c(OCC(=O)NCCc2ccccc2)cc1Cl |  | 0.447 µM (active)
CC(C)OC(=O)C1=C2SCC(=O)N2C(N)=C(C#N)C1 | -16.2% [at 11.4 µM] (inactive) | 
c1cncc(-c2cc(NCc3cccs3)ncn2)c1 |  | 2.51 µM (active)
Cc1ccc(S(=O)(=O)c2cc3ccccc3oc2=Nc2ccc3c(c2)OCO3)cc1 |  | 2 µM (active)
NC(N)=NC(N)=Nc1ccc(S(=O)(=O)O)cc1 | -0.586% [at 11.4 µM] (inactive) | 
O=c1cnc2cnc(N3CCOCC3)nc2n1C1CC1 | 8.49% (inactive) | 
O=C(O)c1cc(=O)[nH]c(SCc2ccccc2)n1 | 0.661% [at 11.4 µM] (inactive) | 
COCCn1c(=O)c(-c2ccc(F)cc2)nc2cnc(N(C)C)nc21 | -3.27% (inactive) | 
COc1cc(/C=N/Nc2snc(SC)c2C#N)cc(OC)c1OC |  | 7.94 µM (active)
O=C1CN=C(Nc2ccccc2)N1Cc1cccs1 | -6.15% [at 2.29 µM] (inactive) | 
COCCNc1cc(-c2ccccc2C)ncn1 | -2.95% (inactive) | 

SMILES | activity, negative = inhibition | AC50
CN(C)c1ncc2nc(-c3cccs3)c(=O)n(CCc3ccccc3)c2n1 | -19% (inactive) | 
CCCNC(=O)OC[C@@H]1O[C@H](CCO/N=C(\C)CCN2CCc3nc(-c4ccccc4)c(-c4ccccc4)cc3C2)C=C[C@@H]1Oc1ccc(OC)cc1 |  | 3.16 µM (active)
CCOc1ccc(-c2nn(-c3ccccc3)cc2/C=C2\SC(N)=NC2=O)cc1C | 0.0129% (inactive) | 
CCCC(=O)Nc1ccc2nc(SCC(=O)Nc3ccc(N4CCOCC4)c(Cl)c3)sc2c1 |  | 1.41 µM (active)
COC(=O)N1CCC[C@@]2(CCN(c3ccccn3)C2)C1 | -29.4% (inactive) | 
COc1ccc(CNn2c(C)nc3ccccc3c2=O)cc1 |  | 3.98 µM (active)
C[N+](C)(C)/N=C\c1ccc(O)c(O)c1 | -21.1% [at 11.4 µM] (inactive) | 
Cc1cnc(CNc2ncncc2-c2ccc(C(=O)N(C)C)cc2)cn1 |  | 12.6 µM (active)
CCn1ccc(C(=O)Oc2ccc(Cl)cc2)n1 | -12.6% (inactive) | 
COc1ccc(/C=N/NC(=O)CCCC(=O)NC2CCCCC2)cc1 |  | 12.6 µM (active)
CC(=O)Nc1ccc(S(=O)(=O)c2ccc(N)cc2)cc1 | -19.3% [at 11.4 µM] (inactive) | 
Cc1cc(C2CCCCC2)n(O)c(=O)c1 | -26.4% [at 25.6 µM] (inactive) | 
CCOC(=O)CCN1C(=O)[C@H]2[C@@H]3[C@H](O)C=CC(=O)[C@H]3CC[C@H]2C1=O | -11.5% [at 11.4 µM] (inactive) | 
O=C1C(O)=C(O)C(=O)C(O)=C1O | -16.8% [at 25.6 µM] (inactive) | 
O=C(CCCn1c(=S)[nH]c2ccc(Br)cc2c1=O)N1CCN(c2ccccn2)CC1 |  | 1.26 µM (active)
O=S(=O)(NCc1cn2ccsc2n1)c1ccc(Oc2ccccc2)cc1 |  | 11.2 µM (active)
c1ccc2c(CC3NCCN3)cccc2c1 | -5.75% [at 11.4 µM] (inactive) | 
CC(C)c1ccc2c(c1)C(c1ccc(N3CCOCC3)cc1)=NNC(c1cccs1)=N2 | 9.44% [at 2.29 µM] (inactive) | 
Cc1cc(C)cc(N(C(=O)c2ccccn2)C(C(=O)NC2CCCCC2)c2cccs2)c1 (stereo not given) |  | 5.01 µM (active)
Cc1ccc(NC2=NC(c3ccccc3)n3c(nc(C)cc3=O)N2)c(C)c1 (stereo not given) |  | 14.1 µM (active)
Cc1ccccc1Oc1ccc(-c2nc(N)nc(N)n2)cc1 | 4.65% (inactive) | 
COc1cc(C(=O)NC(=S)Nc2ccc(Cl)c(C(=O)O)c2)cc(OC)c1OC | -9.66% [at 11.4 µM] (inactive) | 
Cc1nn(-c2ccccc2)c(Cl)c1/C=N/NC(=O)c1ccco1 | 6.52% (inactive) | 
